According to PubChem BioAssay (EPA / NIEHS):
Results filed as inconclusive are left out. Activity calls are given as the source filed them. Rule for the calls, unless noted: active = hit-call score of the fitted dose curve at least 0.9, where 1 is the maximum; inactive = score below 0.9.

What was measured:
[1] = ACEA_ER_80hr: ACEA Biosciences xCELLigence Real-Time Cell Analysis on Estrogen Receptor Agonism for Proliferation (AID 2282667; active = hit-call score of the fitted dose curve at least 0.9, where 1 is the maximum); conditions: T47D proliferation, impedance (xCELLigence), 80 h
Summary of the method: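 Real-time impedance growth kinetics of human T-47D breast cells read 80 h after dosing, gain-of-signal fitted relative to DMSO. Compounds: 1:4 serial series, top final concentration 100 uM, n = 2.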

[2] = ATG_CRE_CIS: Attagene CIS-FACTORIAL HepG2 Assay for human cAMP Responsive Element (CRE) binding protein 3 (AID 2282926); conditions: HepG2 CRE cis-reporter, Attagene multiplexed mRNA; actives raise or lower the signal
Summary of the method: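 Multiplexed transcription-unit reporters transfected into HepG2; 24 h dosing; RT-PCR/capillary electrophoresis fluorescence read-out; bidirectional fit vs DMSO.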

[3] = biological target: CCAAT/enhancer-binding protein beta (Homo sapiens) (UniProt P17676); experiment: ATG_C_EBP_CIS: Attagene CIS-FACTORIAL HepG2 Assay for human CCAAT/Enhancer Binding Protein (C/EBP) beta (AID 2282927); conditions: HepG2 Attagene cis-factorial transcription factor reporter; actives raise or lower the signal
Chain of CCAAT/enhancer-binding protein beta (Homo sapiens) (P17676 whole entry, looked up, the tested form may be a part): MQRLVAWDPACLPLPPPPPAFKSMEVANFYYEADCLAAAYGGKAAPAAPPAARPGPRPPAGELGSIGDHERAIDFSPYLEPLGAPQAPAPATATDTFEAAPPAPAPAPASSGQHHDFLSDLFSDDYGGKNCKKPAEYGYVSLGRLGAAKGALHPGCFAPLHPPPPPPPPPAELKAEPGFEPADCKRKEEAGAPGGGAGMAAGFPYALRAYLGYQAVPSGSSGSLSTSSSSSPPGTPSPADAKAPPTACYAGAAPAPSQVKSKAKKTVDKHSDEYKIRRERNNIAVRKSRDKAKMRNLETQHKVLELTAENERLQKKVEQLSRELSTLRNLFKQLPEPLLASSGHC
Summary of the method: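 Endogenous C/EBPb-driven reporter transcripts measured in transfected human HepG2 cells at 24 h via RT-PCR and capillary electrophoresis of labelled fragments. Activity fitted in both directions relative to DMSO baseline.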

[4] = ATG_CMV_CIS: Attagene CIS-FACTORIAL HepG2 Assay for human CMV (Internal Marker) (AID 2282928); conditions: HepG2 CMV promoter reporter, transcription factor profiling; actives raise or lower the signal;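 note: endpoint acts as a background internal control marker rather than a target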
Summary of the method: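 After transient transfection of HepG2 with reporter transcription units driven by cis-regulatory promoters, cells receive test chemical for 24 h. Labeled reporter amplicons, digested with HpaI, are sized and quantified by capillary electrophoresis against DMSO.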

[5] = ATG_DR4_LXR_CIS: Attagene CIS-FACTORIAL HepG2 Assay for human Liver X Receptor (LXR), DR4 submotif (AID 2282929); conditions: HepG2 Attagene DR4 cis-reporter, mRNA transcription; actives raise or lower the signal
Summary of the method: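 Transiently transfected HepG2 liver cells; cis-regulated reporters; 24 h dosing. RT-PCR plus CE read-out of reporter mRNA. DMSO baseline, bidirectional curve fitting.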

[6] = biological target: Aryl hydrocarbon receptor (Homo sapiens) (UniProt P35869); experiment: ATG_Ahr_CIS: Attagene CIS-FACTORIAL HepG2 Assay for human Aryl Hydrocarbon Receptor (Ahr) (AID 2282930); conditions: HepG2 AhR cis-factorial reporter transcription; actives raise or lower the signal
Chain of Aryl hydrocarbon receptor (Homo sapiens) (P35869 whole entry, looked up): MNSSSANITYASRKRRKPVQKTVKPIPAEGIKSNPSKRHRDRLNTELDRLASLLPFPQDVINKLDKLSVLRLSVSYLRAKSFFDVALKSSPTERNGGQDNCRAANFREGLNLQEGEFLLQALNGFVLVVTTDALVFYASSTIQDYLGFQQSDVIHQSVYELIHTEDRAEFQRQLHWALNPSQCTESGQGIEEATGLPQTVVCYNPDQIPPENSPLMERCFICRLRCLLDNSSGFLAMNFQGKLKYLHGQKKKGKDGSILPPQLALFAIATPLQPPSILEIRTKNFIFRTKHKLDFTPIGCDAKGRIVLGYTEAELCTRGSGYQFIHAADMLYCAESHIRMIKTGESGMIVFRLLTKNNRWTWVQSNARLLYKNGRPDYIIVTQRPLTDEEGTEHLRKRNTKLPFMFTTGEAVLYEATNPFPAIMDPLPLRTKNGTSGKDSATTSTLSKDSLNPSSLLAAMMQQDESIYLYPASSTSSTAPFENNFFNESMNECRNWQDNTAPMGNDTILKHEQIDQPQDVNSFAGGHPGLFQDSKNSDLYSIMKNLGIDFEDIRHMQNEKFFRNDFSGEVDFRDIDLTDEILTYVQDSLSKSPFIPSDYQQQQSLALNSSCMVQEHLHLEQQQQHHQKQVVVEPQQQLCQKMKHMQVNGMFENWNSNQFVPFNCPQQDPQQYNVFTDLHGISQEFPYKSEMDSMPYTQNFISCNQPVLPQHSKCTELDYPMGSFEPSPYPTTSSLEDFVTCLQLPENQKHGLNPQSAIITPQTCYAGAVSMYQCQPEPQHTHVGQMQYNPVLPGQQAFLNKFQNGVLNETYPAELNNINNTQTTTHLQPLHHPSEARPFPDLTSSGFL
Summary of the method: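 Reporter mRNA levels, quantified by RT-PCR and fluorescent capillary electrophoresis, reflect endogenous AhR transcriptional activity in HepG2 cells carrying transfected cis-promoter reporter constructs. Readout at 24 h post-dose; gain or loss fitted against DMSO baseline.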

[7] = ATG_AP_1_CIS: Attagene CIS-FACTORIAL HepG2 Assay for human Activator Protein 1 (AP-1) (AID 2282931); conditions: HepG2 Attagene cis-factorial AP-1 reporter mRNA; actives raise or lower the signal
Summary of the method: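 We transfected HepG2 cells transiently with a set of cis-regulated reporter transcription units, dosed them for 24 h, and quantified reporter mRNA via RT-PCR and capillary electrophoresis, scoring gain or loss of signal relative to DMSO.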

[8] = ATG_AP_2_CIS: Attagene CIS-FACTORIAL HepG2 Assay for human Activator Protein 2 (AP-2) (AID 2282932); conditions: HepG2 AP-2 cis-reporter, Attagene transcription factor profiling; actives raise or lower the signal
Summary of the method: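 Step one: transient transfection of HepG2 with reporter transcription units. Step two: 24 h chemical exposure. Step three: RNA extraction, RT-PCR, labelled fragment analysis by capillary electrophoresis; DMSO serves as baseline.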

[9] = ATG_BRE_CIS: Attagene CIS-FACTORIAL HepG2 Assay for human Bone Morphogenetic Protein (BMP) Response Element (BRE) (AID 2282933); conditions: HepG2 BMP response element reporter, Attagene transcription factor profiling; actives raise or lower the signal
Summary of the method: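 Fluorescence-labelled reporter cDNA fragments, separated by capillary electrophoresis, gave the signal for this component of a 52-readout multiplex. HepG2 cells were transfected, exposed to chemicals for 24 h, and compared with DMSO using bidirectional fitting.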

[10] = biological target: Retinoic acid receptor alpha (Homo sapiens) (UniProt P10276); experiment: ATG_DR5_RAR_CIS: Attagene CIS-FACTORIAL HepG2 Assay for human Retinoic Acid Receptor Alpha (RARE), DR5 submotif (AID 2282934); conditions: HepG2 Attagene cis-factorial RARE DR5 reporter, mRNA; actives raise or lower the signal
Chain of Retinoic acid receptor alpha (Homo sapiens) (P10276 whole entry, looked up): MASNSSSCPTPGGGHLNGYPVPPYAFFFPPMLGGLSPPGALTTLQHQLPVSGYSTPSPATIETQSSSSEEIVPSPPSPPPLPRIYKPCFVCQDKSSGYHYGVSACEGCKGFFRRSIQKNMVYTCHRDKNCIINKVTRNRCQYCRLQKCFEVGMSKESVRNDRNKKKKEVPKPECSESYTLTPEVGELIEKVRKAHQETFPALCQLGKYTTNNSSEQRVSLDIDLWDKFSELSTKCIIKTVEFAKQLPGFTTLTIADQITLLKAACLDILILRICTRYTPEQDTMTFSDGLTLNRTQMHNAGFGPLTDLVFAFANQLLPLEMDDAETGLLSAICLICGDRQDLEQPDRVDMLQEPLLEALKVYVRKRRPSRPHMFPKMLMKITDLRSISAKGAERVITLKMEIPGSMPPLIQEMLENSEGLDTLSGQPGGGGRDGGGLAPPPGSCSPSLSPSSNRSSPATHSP
Summary of the method: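 Reporter transcripts from a DR5-regulated unit, measured via RT-PCR plus capillary electrophoresis, reflect endogenous RAR activity in transiently transfected human HepG2 liver cells. Exposure lasted 24 h; gain or loss of signal scored against DMSO.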

[11] = biological target: Transcription factor E2F1 (Homo sapiens) (UniProt Q01094); experiment: ATG_E2F_CIS: Attagene CIS-FACTORIAL HepG2 Assay for human E2F Transcription Factor 1 (AID 2282935); conditions: HepG2 Attagene cis-reporter, E2F reporter RNA transcripts; actives raise or lower the signal
Chain of Transcription factor E2F1 (Homo sapiens) (Q01094 whole entry, looked up): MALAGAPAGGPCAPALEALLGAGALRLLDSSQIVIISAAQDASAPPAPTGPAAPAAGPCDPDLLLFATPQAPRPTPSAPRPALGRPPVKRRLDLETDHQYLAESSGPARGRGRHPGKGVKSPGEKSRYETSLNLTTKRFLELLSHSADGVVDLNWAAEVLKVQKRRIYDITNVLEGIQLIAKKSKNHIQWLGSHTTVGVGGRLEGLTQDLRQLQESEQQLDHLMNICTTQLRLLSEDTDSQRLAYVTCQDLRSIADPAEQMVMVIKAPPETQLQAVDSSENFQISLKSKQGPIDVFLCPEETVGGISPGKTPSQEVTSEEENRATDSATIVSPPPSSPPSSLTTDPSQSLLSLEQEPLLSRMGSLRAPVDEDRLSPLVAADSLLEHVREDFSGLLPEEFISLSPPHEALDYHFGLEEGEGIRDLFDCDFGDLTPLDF
Summary of the method: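 Total RNA from 24 h-treated, reporter-transfected HepG2 cells undergoes DNase I treatment, oligo(dT) reverse transcription, PCR and 6-FAM primer extension before capillary electrophoresis.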

[12] = ATG_E_Box_CIS: Attagene CIS-FACTORIAL HepG2 Assay for human Enhancer Box (E-box) (AID 2282936); conditions: HepG2 E-box cis-reporter transcription, actives raise or lower the signal
Summary of the method: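 DMSO served as negative control and baseline for bidirectional fitting. Human hepatoma HepG2 cells, transiently transfected with cis-reporter constructs, were dosed 24 h; reporter mRNA read by RT-PCR and capillary electrophoresis.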

[13] = ATG_M_61_CIS: Attagene CIS-FACTORIAL HepG2 Assay for M61 Transcription Factor (Internal Marker) (AID 2282937); conditions: HepG2 Attagene CIS-FACTORIAL M61 internal marker reporter; actives raise or lower the signal
Summary of the method: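 Multiplexed reporter mRNA assay, HepG2 human hepatoma cells, 24 h treatment. Signal: FAM-labelled, HpaI-digested RT-PCR fragments by CE. Fit: bidirectional, baseline DMSO.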

[14] = ATG_EGR_CIS: Attagene CIS-FACTORIAL HepG2 Assay for human Early Growth Response 1 (EGR1) (AID 2282938); conditions: HepG2 Attagene CIS-FACTORIAL EGR reporter mRNA; actives raise or lower the signal
Summary of the method: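 Multiplexed cis-reporter system in human hepatoma HepG2 cells, transiently transfected. Cells are dosed for 24 h; reporter transcripts are amplified, fluorescently tagged and sized by capillary electrophoresis, with DMSO as negative control.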

[15] = ATG_M_19_CIS: Attagene CIS-FACTORIAL HepG2 Assay for M19 Transcription Factor (Internal Marker) (AID 2282939); conditions: HepG2 Attagene CIS-FACTORIAL M19 internal marker reporter; actives raise or lower the signal
Summary of the method: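 HepG2, MRTU transient transfection, 24 h dosing. Total RNA → RT-PCR → 6-FAM primer extension → HpaI digest → CE fluorescence. Bidirectional curve fit, DMSO negative control.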

[16] = ATG_ERE_CIS: Attagene CIS-FACTORIAL HepG2 Assay for Estrogen Response Element (ERE) (AID 2282940); conditions: HepG2 ERE cis-reporter, Attagene RNA transcript; actives raise or lower the signal
Summary of the method: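 After a 24 h chemical treatment, RNA from reporter-transfected HepG2 cells is reverse-transcribed, PCR-amplified and fluorescently labelled. Fragments separated by capillary electrophoresis give reporter signal; DMSO serves as negative control.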

[17] = ATG_Ets_CIS: Attagene CIS-FACTORIAL HepG2 Assay for human Erythroblast Transformation Specific (ETS) (AID 2282941); conditions: HepG2 ETS cis-reporter transcription, actives raise or lower the signal
Summary of the method: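 Human HepG2 hepatoma cells were transiently transfected with promoter-driven reporter constructs and treated for 24 hours. Reporter transcripts were quantified by RT-PCR with fluorescent primer extension; bidirectional curve fitting used DMSO as reference.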

[18] = biological target: Hepatocyte nuclear factor 3-beta (Homo sapiens) (UniProt Q9Y261); experiment: ATG_FoxA2_CIS: Attagene CIS-FACTORIAL HepG2 Assay for human Forkhead box A2 (FOXA2) (AID 2282942); conditions: HepG2 cis-reporter transcription factor activity, 24 h; actives raise or lower the signal
Chain of Hepatocyte nuclear factor 3-beta (Homo sapiens) (Q9Y261 whole entry, looked up): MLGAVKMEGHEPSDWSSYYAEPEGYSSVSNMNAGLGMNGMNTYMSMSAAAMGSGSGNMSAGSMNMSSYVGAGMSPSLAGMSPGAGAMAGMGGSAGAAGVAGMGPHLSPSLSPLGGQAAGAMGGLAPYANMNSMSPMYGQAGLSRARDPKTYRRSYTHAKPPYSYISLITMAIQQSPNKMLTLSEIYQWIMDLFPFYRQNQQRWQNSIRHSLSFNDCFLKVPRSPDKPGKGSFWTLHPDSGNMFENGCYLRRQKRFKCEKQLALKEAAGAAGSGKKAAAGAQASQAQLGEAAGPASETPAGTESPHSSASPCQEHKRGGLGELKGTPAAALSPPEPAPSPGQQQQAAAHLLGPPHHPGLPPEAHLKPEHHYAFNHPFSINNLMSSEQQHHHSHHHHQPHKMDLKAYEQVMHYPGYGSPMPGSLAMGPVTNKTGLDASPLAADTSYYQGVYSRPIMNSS
Summary of the method: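 Multiplexed cis-element reporter assay in transiently transfected HepG2. Twenty-four hours post-dosing, RNA was reverse-transcribed, amplified, FAM-labelled, HpaI-digested and separated by CE. Activity gain or loss relative to DMSO.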

[19] = ATG_FoxO_CIS: Attagene CIS-FACTORIAL HepG2 Assay for human Forkhead box O (FoxO) (AID 2282943); conditions: HepG2 Attagene cis-reporter, FoxO element, mRNA; actives raise or lower the signal
Summary of the method: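 Endogenous transcription factor activity read from multiplexed cis-promoter reporter transcripts in transiently transfected HepG2, 24 h after dosing. Reporter RNA measured via RT-PCR plus capillary electrophoresis of FAM-labeled products; gain or loss relative to DMSO.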

[20] = ATG_GATA_CIS: Attagene CIS-FACTORIAL HepG2 Assay for human GATA Binding Protein (AID 2282944); conditions: HepG2 GATA cis-element reporter, Attagene multiplex mRNA; actives raise or lower the signal
Summary of the method: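 Cells: HepG2, transiently transfected with cis-regulated reporter transcription units. Exposure: 24 h. Detection: RT-PCR plus capillary electrophoresis of FAM-labeled fragments. Analysis: bidirectional, DMSO as baseline.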

Measured: outcome

FC(F)(F)C(F)(F)C(F)(F)C(F)(F)C(F)(F)C(F)(F)C(F)(F)CCI
inactive: all assays above

CCOCOCC
inactive: all assays above

OCC1CCCO1 (stereo not given)
inactive: all assays above
